Common to all, as to assay: DAPPL (digital affinity profiling via proximity ligation, sequencing); 10 mM Tris-HCl pH 7.5, 50 mM NaCl, 1 mM DTT, 4% glycerol, room temperature, 30 min; GST-TFs on glutathione beads, 16-mer random dsDNA library, 0.1% formaldehyde crosslink after washing; high values mean tight binding
The target in assay [1] is T1, FLI1 (Homo sapiens, UniProt Q01543 1-452).
T1 sequence: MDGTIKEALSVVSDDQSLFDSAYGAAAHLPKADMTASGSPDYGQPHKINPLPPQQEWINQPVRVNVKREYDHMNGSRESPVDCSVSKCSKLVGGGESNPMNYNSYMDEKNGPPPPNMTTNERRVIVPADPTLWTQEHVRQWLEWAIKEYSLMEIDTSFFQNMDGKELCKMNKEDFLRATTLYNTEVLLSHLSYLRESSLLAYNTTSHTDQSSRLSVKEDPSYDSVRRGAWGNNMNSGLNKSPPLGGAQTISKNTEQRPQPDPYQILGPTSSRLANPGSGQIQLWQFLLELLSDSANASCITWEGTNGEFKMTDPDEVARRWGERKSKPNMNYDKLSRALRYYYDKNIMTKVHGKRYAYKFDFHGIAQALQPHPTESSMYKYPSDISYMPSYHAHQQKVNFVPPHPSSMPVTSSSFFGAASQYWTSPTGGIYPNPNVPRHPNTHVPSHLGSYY
To be noted: protein: recombinant; tags: N-terminal GST; dsDNA, one strand shown. The gist of the method: (§1)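 Pools were built from human transcription factors expressed in yeast as GST fusions, captured on glutathione beads and DNA-barcoded, along with a tag-only sample. Incubation with 200 nmole of a 16-mer random double-stranded DNA library lasted 30 min at room temperature in Tris/NaCl/DTT/glycerol buffer, and was followed by washing, 0.1% formaldehyde crosslinking, proximity ligation, PCR amplification and Illumina NextSeq500 sequencing. Binding signal is the quotient of each hexamer's read frequency for a factor and its frequency for the tag-only sample.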

Assay [2] concerns the target T2, ELK1 (Homo sapiens, UniProt P19419 1-428).
T2 sequence: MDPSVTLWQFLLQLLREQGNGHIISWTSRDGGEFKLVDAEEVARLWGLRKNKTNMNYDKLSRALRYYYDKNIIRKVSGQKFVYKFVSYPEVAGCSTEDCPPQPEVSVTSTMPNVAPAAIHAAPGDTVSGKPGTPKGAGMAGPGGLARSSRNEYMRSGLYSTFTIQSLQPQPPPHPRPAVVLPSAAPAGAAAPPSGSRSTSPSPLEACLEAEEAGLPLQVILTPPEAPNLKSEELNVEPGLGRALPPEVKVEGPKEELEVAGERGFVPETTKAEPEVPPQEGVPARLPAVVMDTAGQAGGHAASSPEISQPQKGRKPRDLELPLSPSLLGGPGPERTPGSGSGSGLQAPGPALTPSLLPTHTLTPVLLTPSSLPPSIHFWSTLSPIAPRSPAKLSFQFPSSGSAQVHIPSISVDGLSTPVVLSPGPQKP
The note with it: protein: recombinant; tags: N-terminal GST; dsDNA, one strand shown. The gist of the method: as §1

Assay [3] deals with T3, GABPA (Homo sapiens, UniProt Q06546 1-454).
T3 sequence: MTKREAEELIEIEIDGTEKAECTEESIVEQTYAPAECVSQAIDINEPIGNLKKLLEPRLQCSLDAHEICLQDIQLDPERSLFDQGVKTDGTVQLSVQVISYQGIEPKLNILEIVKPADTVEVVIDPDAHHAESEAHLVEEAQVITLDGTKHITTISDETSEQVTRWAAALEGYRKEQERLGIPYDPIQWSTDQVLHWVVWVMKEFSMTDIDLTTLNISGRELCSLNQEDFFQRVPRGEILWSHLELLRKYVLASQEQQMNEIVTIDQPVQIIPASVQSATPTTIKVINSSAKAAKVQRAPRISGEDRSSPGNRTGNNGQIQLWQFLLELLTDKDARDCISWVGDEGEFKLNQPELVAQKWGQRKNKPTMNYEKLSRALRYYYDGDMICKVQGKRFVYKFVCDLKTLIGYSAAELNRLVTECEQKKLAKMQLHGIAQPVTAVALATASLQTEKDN
To be noted: protein: recombinant; tags: N-terminal GST; dsDNA, one strand shown. Put shortly: as §1

For assay [4], the target named is T4, ERG (Homo sapiens, UniProt P11308 1-479).
T4 sequence: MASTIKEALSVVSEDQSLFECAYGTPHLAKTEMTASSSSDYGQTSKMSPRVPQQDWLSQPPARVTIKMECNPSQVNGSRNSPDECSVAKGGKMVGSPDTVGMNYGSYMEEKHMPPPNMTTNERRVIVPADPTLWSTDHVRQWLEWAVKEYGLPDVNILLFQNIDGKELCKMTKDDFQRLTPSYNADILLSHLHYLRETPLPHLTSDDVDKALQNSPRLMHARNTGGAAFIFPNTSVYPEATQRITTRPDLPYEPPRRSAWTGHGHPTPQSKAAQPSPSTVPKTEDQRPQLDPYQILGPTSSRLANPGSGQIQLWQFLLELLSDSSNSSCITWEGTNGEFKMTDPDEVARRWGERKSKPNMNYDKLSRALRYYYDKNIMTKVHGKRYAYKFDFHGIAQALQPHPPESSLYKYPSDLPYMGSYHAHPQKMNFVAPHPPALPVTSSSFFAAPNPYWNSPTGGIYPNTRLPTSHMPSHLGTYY
The note with it: protein: recombinant; tags: N-terminal GST; dsDNA, one strand shown. The gist of the method: as §1

For assay [5], the target named is ELF1 (Homo sapiens, UniProt P32519 1-619). The note with it: protein: recombinant; tags: N-terminal GST; dsDNA, one strand shown. The gist of the method: as §1
Chain of ELF1 (P32519 whole entry): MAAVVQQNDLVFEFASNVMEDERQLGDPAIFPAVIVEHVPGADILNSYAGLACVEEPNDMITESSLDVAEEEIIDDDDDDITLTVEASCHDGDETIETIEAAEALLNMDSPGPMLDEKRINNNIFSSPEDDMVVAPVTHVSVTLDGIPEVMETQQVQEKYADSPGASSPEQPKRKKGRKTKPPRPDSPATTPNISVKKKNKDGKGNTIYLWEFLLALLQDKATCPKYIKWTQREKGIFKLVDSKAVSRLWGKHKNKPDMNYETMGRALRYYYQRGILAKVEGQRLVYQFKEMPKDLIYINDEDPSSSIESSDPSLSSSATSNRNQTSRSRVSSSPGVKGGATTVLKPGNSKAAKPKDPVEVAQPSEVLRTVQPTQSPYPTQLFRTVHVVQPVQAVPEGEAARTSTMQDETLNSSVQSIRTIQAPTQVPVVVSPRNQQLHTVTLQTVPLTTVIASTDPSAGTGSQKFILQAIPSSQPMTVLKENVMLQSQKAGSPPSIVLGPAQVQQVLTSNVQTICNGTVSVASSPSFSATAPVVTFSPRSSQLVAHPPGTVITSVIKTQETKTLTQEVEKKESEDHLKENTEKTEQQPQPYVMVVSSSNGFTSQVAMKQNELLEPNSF
Assay [6] deals with T5, EHF (Homo sapiens, UniProt Q9NZC4 1-300).
T5 sequence: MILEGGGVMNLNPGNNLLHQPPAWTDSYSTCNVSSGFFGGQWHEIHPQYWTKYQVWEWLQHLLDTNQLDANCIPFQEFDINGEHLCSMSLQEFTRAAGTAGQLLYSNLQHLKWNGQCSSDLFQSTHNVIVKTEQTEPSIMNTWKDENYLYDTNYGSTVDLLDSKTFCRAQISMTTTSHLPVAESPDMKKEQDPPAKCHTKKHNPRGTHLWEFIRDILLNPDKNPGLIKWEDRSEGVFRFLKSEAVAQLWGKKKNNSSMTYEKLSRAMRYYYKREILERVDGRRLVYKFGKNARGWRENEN
To be noted: protein: recombinant; tags: N-terminal GST; dsDNA, one strand shown. The gist of the method: as §1

For assay [7], the target named is SPI1 (Homo sapiens, UniProt P17947 1-270). To be noted: protein: recombinant; tags: N-terminal GST; dsDNA, one strand shown. Put shortly:
as §1

Assay [8] deals with T6, ELK3 (Homo sapiens, UniProt P41970 1-407).
T6 sequence: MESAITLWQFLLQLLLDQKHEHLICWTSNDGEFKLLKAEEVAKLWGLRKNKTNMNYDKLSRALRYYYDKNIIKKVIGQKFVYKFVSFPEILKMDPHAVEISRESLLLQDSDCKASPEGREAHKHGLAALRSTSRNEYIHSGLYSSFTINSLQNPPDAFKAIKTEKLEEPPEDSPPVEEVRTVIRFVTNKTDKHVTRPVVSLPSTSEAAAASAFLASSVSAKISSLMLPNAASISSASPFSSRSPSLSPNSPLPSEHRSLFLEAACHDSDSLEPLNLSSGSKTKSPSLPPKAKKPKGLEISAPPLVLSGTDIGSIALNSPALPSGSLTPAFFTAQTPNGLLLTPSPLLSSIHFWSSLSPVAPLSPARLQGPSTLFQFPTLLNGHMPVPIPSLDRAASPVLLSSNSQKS
To be noted: protein: recombinant; tags: N-terminal GST; dsDNA, one strand shown. Put shortly:
as §1

Assay [9] deals with T7, FEV (Homo sapiens, UniProt Q99581 1-238).
T7 sequence: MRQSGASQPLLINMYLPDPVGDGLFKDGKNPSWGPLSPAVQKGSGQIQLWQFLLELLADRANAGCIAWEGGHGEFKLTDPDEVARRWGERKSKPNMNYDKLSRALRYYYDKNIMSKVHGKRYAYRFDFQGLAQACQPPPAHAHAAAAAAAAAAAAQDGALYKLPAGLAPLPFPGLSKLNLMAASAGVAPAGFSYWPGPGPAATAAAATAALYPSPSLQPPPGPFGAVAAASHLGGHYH
To be noted: protein: recombinant; tags: N-terminal GST; dsDNA, one strand shown. The gist of the method:
as §1

Assay [10] addresses ETV5 (Homo sapiens, UniProt P41161 1-510). The note with it: protein: recombinant; tags: N-terminal GST; dsDNA, one strand shown. The gist of the method: as §1
The target of assay [11] is HSF1 (Homo sapiens, UniProt Q00613 1-529). To be noted: protein: recombinant; tags: N-terminal GST; chain copies: 3; dsDNA, one strand shown. The gist of the method: as §1
Chain of HSF1 (Q00613 whole entry): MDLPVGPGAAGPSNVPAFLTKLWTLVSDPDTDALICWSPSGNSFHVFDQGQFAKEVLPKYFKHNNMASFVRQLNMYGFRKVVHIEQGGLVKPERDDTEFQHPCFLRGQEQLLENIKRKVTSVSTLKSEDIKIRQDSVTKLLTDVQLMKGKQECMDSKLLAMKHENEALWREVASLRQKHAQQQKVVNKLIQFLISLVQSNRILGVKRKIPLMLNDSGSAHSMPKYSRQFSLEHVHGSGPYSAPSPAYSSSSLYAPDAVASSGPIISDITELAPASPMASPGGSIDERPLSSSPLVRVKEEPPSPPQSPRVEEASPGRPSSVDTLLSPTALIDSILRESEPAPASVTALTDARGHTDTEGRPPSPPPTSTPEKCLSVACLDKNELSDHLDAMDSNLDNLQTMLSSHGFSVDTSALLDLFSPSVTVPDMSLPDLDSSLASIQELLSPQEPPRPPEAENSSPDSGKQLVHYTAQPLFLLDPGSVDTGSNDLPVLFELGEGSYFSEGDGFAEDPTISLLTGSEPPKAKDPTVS
The target in assay [12] is T8, SPIC (Homo sapiens, UniProt Q8N5J4 1-248).
T8 sequence: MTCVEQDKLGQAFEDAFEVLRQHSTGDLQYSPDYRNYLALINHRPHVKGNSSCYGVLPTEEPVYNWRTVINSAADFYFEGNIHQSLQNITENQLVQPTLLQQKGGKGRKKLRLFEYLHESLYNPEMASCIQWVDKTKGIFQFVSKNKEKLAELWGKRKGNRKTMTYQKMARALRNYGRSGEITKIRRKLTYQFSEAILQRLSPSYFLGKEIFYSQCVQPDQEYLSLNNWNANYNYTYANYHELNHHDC
To be noted: protein: recombinant; tags: N-terminal GST; dsDNA, one strand shown. Put shortly:
as §1

Assay [13] has as its target ELF4 (Homo sapiens, UniProt Q99607 1-663). To be noted: protein: recombinant; tags: N-terminal GST; dsDNA, one strand shown. Put shortly:
as §1

Assay [14] addresses T9, ELK4 (Homo sapiens, UniProt P28324-2 1-405).
T9 sequence: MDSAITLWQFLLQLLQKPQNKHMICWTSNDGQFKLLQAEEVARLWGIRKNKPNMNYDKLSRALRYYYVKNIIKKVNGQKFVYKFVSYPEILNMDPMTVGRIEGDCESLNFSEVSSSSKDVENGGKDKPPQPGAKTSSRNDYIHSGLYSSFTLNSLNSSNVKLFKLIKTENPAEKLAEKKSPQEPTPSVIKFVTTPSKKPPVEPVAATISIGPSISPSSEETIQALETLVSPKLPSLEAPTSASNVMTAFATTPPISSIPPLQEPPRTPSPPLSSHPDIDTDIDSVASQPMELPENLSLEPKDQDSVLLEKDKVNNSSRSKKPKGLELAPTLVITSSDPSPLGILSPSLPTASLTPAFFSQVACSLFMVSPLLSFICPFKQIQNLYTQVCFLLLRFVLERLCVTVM
The note with it: protein: recombinant; tags: N-terminal GST; dsDNA, one strand shown. The gist of the method:
as §1

The target in assay [15] is T10, ETV2 (Homo sapiens, UniProt O00321 1-342).
T10 sequence: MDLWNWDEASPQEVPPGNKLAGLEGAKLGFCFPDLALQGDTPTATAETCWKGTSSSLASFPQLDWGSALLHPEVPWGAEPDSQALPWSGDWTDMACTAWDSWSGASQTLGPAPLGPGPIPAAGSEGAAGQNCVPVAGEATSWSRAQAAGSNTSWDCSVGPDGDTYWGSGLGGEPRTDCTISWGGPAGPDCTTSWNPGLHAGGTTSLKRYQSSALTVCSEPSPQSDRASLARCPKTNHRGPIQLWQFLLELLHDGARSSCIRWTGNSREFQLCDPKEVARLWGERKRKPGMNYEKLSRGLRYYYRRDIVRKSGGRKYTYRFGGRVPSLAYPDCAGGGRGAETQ
To be noted: protein: recombinant; tags: N-terminal GST; dsDNA, one strand shown. Put shortly: as §1

For assay [16], the target named is T11, ELF3 (Homo sapiens, UniProt P78545 1-371).
T11 sequence: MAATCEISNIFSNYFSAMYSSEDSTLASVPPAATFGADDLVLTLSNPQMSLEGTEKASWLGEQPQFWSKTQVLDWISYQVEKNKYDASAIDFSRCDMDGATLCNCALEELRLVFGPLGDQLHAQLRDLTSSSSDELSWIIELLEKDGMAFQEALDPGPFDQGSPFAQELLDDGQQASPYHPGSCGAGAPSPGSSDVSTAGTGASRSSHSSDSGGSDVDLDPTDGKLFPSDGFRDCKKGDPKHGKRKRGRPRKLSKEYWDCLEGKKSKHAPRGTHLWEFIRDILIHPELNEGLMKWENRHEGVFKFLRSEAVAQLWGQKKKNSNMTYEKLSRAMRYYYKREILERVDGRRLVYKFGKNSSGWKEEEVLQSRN
The note with it: protein: recombinant; tags: N-terminal GST; dsDNA, one strand shown. Put shortly:
as §1

Assay [17] addresses ETV1 (Homo sapiens, UniProt P50549 1-477). The note with it: protein: recombinant; tags: N-terminal GST; dsDNA, one strand shown. The gist of the method: as §1

Chain of ETV5 (P41161 whole entry): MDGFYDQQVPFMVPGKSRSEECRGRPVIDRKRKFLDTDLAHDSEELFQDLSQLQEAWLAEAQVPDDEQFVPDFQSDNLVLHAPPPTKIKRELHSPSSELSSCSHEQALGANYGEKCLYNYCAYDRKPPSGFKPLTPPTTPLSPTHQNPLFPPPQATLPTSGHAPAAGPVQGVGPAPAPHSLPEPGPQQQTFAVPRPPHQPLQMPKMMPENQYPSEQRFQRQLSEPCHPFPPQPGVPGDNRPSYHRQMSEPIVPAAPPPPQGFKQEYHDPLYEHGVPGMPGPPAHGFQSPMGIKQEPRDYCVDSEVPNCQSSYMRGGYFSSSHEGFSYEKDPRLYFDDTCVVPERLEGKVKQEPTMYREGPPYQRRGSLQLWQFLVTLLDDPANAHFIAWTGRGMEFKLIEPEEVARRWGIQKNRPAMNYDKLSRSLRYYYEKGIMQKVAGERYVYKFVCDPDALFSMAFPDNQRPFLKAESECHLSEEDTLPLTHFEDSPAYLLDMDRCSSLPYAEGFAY
Chain of ELF4 (Q99607 whole entry): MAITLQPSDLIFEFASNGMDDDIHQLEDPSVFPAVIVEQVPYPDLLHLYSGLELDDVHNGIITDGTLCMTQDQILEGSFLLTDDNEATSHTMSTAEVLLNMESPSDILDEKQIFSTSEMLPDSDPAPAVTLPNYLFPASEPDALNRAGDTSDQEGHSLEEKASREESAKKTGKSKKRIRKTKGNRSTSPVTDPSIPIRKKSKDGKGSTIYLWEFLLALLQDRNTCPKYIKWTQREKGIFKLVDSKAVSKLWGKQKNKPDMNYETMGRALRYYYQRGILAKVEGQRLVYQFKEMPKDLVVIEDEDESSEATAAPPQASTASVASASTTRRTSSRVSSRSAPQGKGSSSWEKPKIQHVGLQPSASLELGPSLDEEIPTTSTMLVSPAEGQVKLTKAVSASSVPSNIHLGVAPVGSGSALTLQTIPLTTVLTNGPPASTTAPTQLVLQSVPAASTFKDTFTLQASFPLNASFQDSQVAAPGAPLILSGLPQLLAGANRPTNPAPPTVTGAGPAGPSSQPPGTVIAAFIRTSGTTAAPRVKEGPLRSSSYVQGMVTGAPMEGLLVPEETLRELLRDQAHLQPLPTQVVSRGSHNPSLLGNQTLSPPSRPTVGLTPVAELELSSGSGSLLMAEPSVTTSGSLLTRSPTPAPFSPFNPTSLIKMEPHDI
Chain of ETV1 (P50549 whole entry): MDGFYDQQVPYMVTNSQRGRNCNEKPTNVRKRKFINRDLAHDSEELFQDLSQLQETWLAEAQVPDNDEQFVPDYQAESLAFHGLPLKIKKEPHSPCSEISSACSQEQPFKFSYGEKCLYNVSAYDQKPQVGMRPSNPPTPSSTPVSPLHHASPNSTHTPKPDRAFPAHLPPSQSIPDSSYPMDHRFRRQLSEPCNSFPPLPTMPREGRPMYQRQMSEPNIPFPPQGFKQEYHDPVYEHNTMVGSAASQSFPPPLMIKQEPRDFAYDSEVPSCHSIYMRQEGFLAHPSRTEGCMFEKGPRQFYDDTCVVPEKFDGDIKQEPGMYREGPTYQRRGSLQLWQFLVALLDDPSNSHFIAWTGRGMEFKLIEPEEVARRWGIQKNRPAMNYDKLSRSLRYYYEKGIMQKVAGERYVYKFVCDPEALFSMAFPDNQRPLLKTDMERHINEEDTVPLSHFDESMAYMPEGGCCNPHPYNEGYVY

With CGCTAG, the binding signal is 1.07 fold enrichment (6-mer frequency, TF over GST control) in [1]; 1.06 fold enrichment (6-mer frequency, TF over GST control) in [2]; 1.09 fold enrichment (6-mer frequency, TF over GST control) in assay [3]; 1.03 fold enrichment (6-mer frequency, TF over GST control) in assay [4]; 1.04 fold enrichment (6-mer frequency, TF over GST control) in [5]; 1.12 fold enrichment (6-mer frequency, TF over GST control) in assay [6]. The binding signal in [7] is 1.09 fold enrichment (6-mer frequency, TF over GST control); in assay [8], 1.3 fold enrichment (6-mer frequency, TF over GST control); in assay [9] it was 1.06 fold enrichment (6-mer frequency, TF over GST control); in assay [10], 1.02 fold enrichment (6-mer frequency, TF over GST control); in assay [11] it was 1.29 fold enrichment (6-mer frequency, TF over GST control); in assay [12] it was 1.03 fold enrichment (6-mer frequency, TF over GST control). Besides, the binding signal was 1.11 fold enrichment (6-mer frequency, TF over GST control) in assay [13]; 1.09 fold enrichment (6-mer frequency, TF over GST control) in [14]; 1.19 fold enrichment (6-mer frequency, TF over GST control) in assay [15]; 1.01 fold enrichment (6-mer frequency, TF over GST control) in assay [16]; 1.03 fold enrichment (6-mer frequency, TF over GST control) in assay [17].

These data come from paper PMC7862700, “An all-to-all approach to the identification of sequence-specific readers for epigenetic DNA modifications on cytosine”.
